Each structure is given as a SMILES string. Records with an inconclusive call do not appear. Unmarked numbers belong to inactive results. The source made the active and inactive calls. Calls follow the shape of the dose curve; as a rule, active = well fitted activation curve with a large enough effect in the signal ratio in the repeat runs (not every such curve was filed as active); inconclusive = weak or mixed curves; inactive = flat fitted curve, though single readings scatter; the % refers to the signal ratio.
% is scaled to controls: 0 for no effect and ±100 for the full control effect.

The assay in a line: qHTS assay to identify small molecule agonists of the TGF-beta/Smad signaling pathway (AID 1346859). The note with it: SBE-bla HEK293T, TGF-beta/Smad beta-lactamase reporter, 5 h; series mostly up to 76.8 µM; activation: at the top concentration. The text has this:
U.S. Tox21 Program National Center for Advancing Translational Sciences [NCATS] NIH Chemical Genomics Center [NCGC] U.S. Environmental Protection Agency [EPA] National Institutes of Environmental Health Sciences [NIEHS] National Toxicology Program [NTP] U.S. Food and Drug Administration [FDA] Tox21 Assay Overview: Transforming growth factor beta (TGF-beta) superfamily consists of a large number of structurally related dimeric proteins that act as hormones or local mediators in regulating a wide range of biological functions. This superfamily includes TGF-betas themselves, the bone morphogenetic proteins (BMPs) and the activins. These ligands induce oligomerization of serine/threonine receptor kinases and phosphorylate the cytoplasmic signaling molecules of Smad protein family. CellSensor SBE-bla HEK 293T cell line (Life Technologies, Carlsbad, CA), responsive to TGF-beta was used to screen Tox21 10K compound library for identification of agonists/antagonists of the Smad signaling pathway. This cell line contains a beta-lactamase reporter gene under control of the Smad binding element (SBE) stably integrated into HEK 293T cells.
Tox21 Assay Protocol Summary: SBE-bla HEK 293T cells were dispensed at 4,000/well in 6 uL of assay medium into black wall/clear-bottom 1536-well plates using a Multidrop Combi (ThermoFisher Scientific, Waltham, MA) dispenser. After the assay plates were incubated at 37 C and 5% CO2 for an overnight, 23 nL of compounds dissolved in DMSO, positive controls or DMSO only was transferred to the assay plate by a Pintool station (Kalypsys, San Diego, CA). The assay plates were incubated at 37 C and 5% CO2 for 5 hr. One uL of LiveBLAzer B/G FRET substrate (Life Technologies) was added using a Flying Reagent Dispenser (Aurora Discovery, San Diego, CA) and the plates were incubated at room temperature for 2 hr. Fluorescence intensity (405 nm excitation, 460 nm and 530 nm emissions) was measured using an Envision plate reader (PerkinElmer, Shelton, CT).
A general note: Quantitative high-throughput screening tests each substance at several concentrations.
With `CC(C)(C)NCC(O)c1cc(O)cc(O)c1` (stereo not given), the “activation” value was 0.265% [at 35.3 µM].
Turning to `CCc1cc(C(C)(C)C)c(O)c(C(C)(C)C)c1`, the result was inactive.
In the case of `C=C(C)C1CC=C(C)C(OC(C)=O)C1` (stereo not given), the compound was called inactive.
Turning to `Oc1c(Cl)cc(Cl)cc1Sc1cc(Cl)cc(Cl)c1O`, the outcome was inactive.
On the same count and under the same terms, in the case of `O=C(OCc1ccccc1)c1ccc(O)cc1` it was “inactive”; in that of `Nc1cc(S(=O)(=O)O)cc2cc(S(=O)(=O)O)cc(O)c12`, “inactive”.
On to `CCCNC(C)C(=O)Nc1ccccc1C` (stereo not given), for which the “activation” value is 2.12% [at 35.3 µM].
Consider `COc1ccc(CCN2CCC(Nc3nc4ccccc4n3Cc3ccc(F)cc3)CC2)cc1`, for which the “activation” value was -4.62% [at 35.3 µM].
On the same count and under the same terms, in the case of `CC(=O)CC(C)=O` it was -6.56%.
For `Nc1nc2ccccc2[nH]1`, the compound was called inactive.
As to `CC(C)CCOCc1ccccc1`, the “activation” value was -1.03%.
For the compound `COc1ccc(COC(C)=O)cc1`, the compound was called inactive.
For `Cc1scc2c1N(C(=O)CN1CCN(C)CC1)c1ccccc1NC2=O`, the “activation” value is -0.14% [at 35.3 µM].
`c1ccc2n[nH]nc2c1`: the outcome was inactive.
`O=C1NCC2(CCN(CCc3ccccc3)CC2)O1`: the “activation” value was 0.335% [at 35.3 µM].
As to `COc1nc(C)nc(Cl)c1NC1=NCCN1`, the “activation” value is 4.05% [at 35.3 µM].
In the case of `CC(=O)N[C@@H](CS)C(=O)O`, the call was inactive.
On to `COC(=O)c1cccc(C(=O)OC)c1`, for which the call was inactive.
Consider `NC(N)=Nc1nc(CSCC/C(N)=N/S(N)(=O)=O)cs1`, for which the result was inactive.
In the case of `CCCN[C@H]1CCc2nc(N)sc2C1`, the outcome was inactive.
`CCn1cc(C(=O)O)c(=O)c2cc(F)c(N3CCNC(C)C3)c(F)c21` (stereo not given): the “activation” value is -0.14% [at 35.3 µM].
With `C/C=C/c1ccc(OCC)c(O)c1`, the call was inactive.
With `C=CC(=O)OCCCCCCOC(=O)C=C`, the call was inactive.
Take `C=CS(=O)(=O)O`: the “activation” value was 1.92%.
Same read-out and setting: in the case of `CC[C@@H](N)CO` it was 3.77%; in that of `CC(C)(C)NCC(O)COc1ccccc1OCC1CCCO1` (stereo not given), 0.226% [at 35.3 µM].
On to `C#CC(C)(CC)OC(=O)c1ccccc1C(=O)O` (stereo not given), for which the “activation” value was -0.0415% [at 35.3 µM].
For the compound `CC(=O)OCC1=C(C(=O)O)N2C(=O)[C@@H](NC(=O)Cc3cccs3)[C@H]2SC1`, the “activation” value is 1.17% [at 35.3 µM].
Consider `CCN(CC)C(=S)SSC(=S)N(CC)CC`, for which the compound was classed as inactive.
As for `COC(c1ccccc1)(c1ccccc1)[C@H](Oc1nc(C)cc(C)n1)C(=O)O`, the “activation” value was -1.77% [at 35.3 µM].
On the same count and under the same terms, in the case of `CCn1c2ccccc2c2cc(N)ccc21` it was -5.16%.
Take `Nc1nc(=S)c2[nH]cnc2[nH]1`: the call was inactive.
As for `CCC(CO)(CO)COCC(CC)(CO)CO`, the “activation” value was 1.05%.
In the case of `O=C(O)Cn1cnnn1`, the “activation” value was 2.31% [at 35.3 µM].
For the compound `O=C1Nc2ccccc2C1(c1ccc(O)cc1)c1ccc(O)cc1`, the call was inactive.
With `NC(=Nc1ccccc1)Nc1ccccc1`, the “activation” value is 2.6% [at 35.3 µM].
Consider `Cc1cc(Cc2cc(C)cc(C(C)(C)C)c2O)c(O)c(C(C)(C)C)c1`, for which the “activation” value was 4.19%.
As to `COC(=O)/C=C/c1ccccc1`, the outcome was inactive.
For the compound `CC(=O)CC(=O)Nc1ccc2[nH]c(=O)[nH]c2c1`, the “activation” value is -0.476%.
The same measure, in the same setting: in the case of `N[C@@H]1CONC1=O` it was -0.407% [at 35.3 µM].
